According to the supplement of paper PMC3334620:
In all, about 33,000 sequences were measured (“E-score (-0.5 to 0.5)”: median about -0.012, highest 2% from about 0.27 on). The sample holds the highest values, similar sequences and a random draw of the others, so the mix is not that of the screen.

biological target: T1, Vhr1 (UniProt P40522); experiment: PBM E-score (8-mer binding enrichment) (E-score (-0.5 to 0.5)); higher = stronger / more preferred TF binding; conditions: protein concentration: 200 nM; construct: GST-full length
T1 sequence: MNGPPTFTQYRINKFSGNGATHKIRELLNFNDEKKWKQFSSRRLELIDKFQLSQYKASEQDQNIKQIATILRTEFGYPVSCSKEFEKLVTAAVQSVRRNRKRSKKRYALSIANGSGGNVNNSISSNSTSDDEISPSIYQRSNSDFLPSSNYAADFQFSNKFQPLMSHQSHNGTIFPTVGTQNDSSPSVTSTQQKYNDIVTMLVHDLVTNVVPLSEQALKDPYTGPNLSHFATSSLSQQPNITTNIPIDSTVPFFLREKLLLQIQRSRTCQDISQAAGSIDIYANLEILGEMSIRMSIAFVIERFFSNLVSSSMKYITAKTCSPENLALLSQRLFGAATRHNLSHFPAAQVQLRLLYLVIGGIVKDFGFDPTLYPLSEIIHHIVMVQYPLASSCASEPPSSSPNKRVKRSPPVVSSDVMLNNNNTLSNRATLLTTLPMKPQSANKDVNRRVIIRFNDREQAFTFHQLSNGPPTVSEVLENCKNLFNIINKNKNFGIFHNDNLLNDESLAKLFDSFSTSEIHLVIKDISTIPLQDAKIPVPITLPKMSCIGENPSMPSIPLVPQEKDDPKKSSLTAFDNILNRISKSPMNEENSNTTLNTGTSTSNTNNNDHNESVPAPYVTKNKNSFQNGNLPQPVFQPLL
Method: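 Universal 'all 10-mer' protein binding microarrays (Agilent AMADID 015681) probed with GST-tagged S. cerevisiae TFs (full-length or DBD) made by in vitro transcription/translation (PURExpress), about 100-200 nM. Bound TF was detected with fluorescent anti-GST. Each ungapped 8-mer (which stands for itself and its reverse complement) is scored by the PBM enrichment score (E-score), a modified Wilcoxon-Mann-Whitney statistic from -0.5 to +0.5, computed with the Universal PBM Analysis Suite. Scale: above 0.35 generally sequence-specific binding.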

| Sequence | PBM E-score |
| --- | --- |
| AGTCAGGC | 0.404 |
| AGTCATTG | 0.389 |
| AATACAGG | 0.111 |
| CAAAGAGA | -0.299 |
| CCCCGCTA | -0.0924 |
| CGTACTCC | -0.0124 |
| CCTGAGGC | -0.096 |
| AGTCAACA | 0.19 |
| CTGGGTCA | 0.11 |
| AGTTTATG | -0.0791 |
| AGTCGCTG | 0.216 |
| ACCCATAT | 0.296 |
| CCGCGCGG | 0.346 |
| CCTGAGCC | 0.115 |
| TCATAACA | 0.272 |
| AGTCGCAG | 0.24 |
| CTAAGCCA | -0.0787 |
| AGGGGTGA | -0.0936 |
| ACTCCGAC | 0.332 |
| TAGACTCA | 0.221 |
| GCTGACAA | -0.0645 |
| CAACCGCA | 0.0762 |

| Sequence | PBM E-score |
| --- | --- |
| CACAGACA | 0.0563 |
| GGGCGTGA | 0.297 |
| GGGCCAAC | -0.157 |
| AACCATGC | 0.234 |
| ACAAGAGT | 0.108 |
| CCTCATGA | 0.0599 |
| ACTAAAAT | -0.0643 |
| CAAGAGCG | 0.0553 |
| CGACCCAA | 0.14 |
| AACGACTC | 0.292 |
| ACGAGTCT | 0.0718 |
| ATGAGTTC | 0.00071 |
| ACTCACAA | 0.286 |
| TACTCCTA | 0.123 |
| AGCAGTCA | 0.256 |
| ACCTGCCC | 0.0405 |
| ACGCGCGC | 0.107 |
| CAATCAGA | -0.0178 |
| CAGAGTCC | 0.0441 |
| CGTTGCCC | -0.166 |
| GCATCACC | -0.0259 |
| ACCGCGGG | 0.312 |

| Sequence | PBM E-score |
| --- | --- |
| CCAATCAG | -0.0885 |
| GAGTCGCC | 0.424 |
| ATGCATGC | -0.0419 |
| CAACCCGG | -0.116 |
| CTGATTCC | 0.261 |
| CGACCCCC | -0.261 |
| AATCAGAC | 0.201 |
| ACTAATCG | 0.251 |
| AGTATGAG | 0.0941 |
| CCACACAC | 0.143 |
| ACTACAAG | -0.00586 |
| TATTCAGA | 0.178 |
| CAGCAAGA | -0.0328 |
| ACGAGTCC | 0.0781 |
| ATCAGGTA | 0.193 |
| AATCACAG | 0.27 |
| GTTGAGTA | 0.147 |
| ACTCATCG | 0.304 |
| ACTCAATG | 0.159 |
| GGGAGTCA | 0.47 |
| GGAAGAAC | 0.0668 |
| ACAGTATC | -0.14 |

| Sequence | PBM E-score |
| --- | --- |
| CGGGAGTA | 0.00502 |
| ATGCCCTC | -0.0196 |
| GAGAGTCA | 0.43 |
| CAGATTCG | 0.069 |
| CAAATTGA | -0.124 |
| ATATTGGG | -0.038 |
| CACTCAAC | 0.0922 |
| AAGTCAAT | 0.0223 |
| GTGAATAA | 0.16 |
| AAACCATC | 0.273 |
| CCCCCAGC | -0.15 |
| ACTGACCC | 0.0589 |
| CCTCGCGC | -0.0292 |
| CAGTCGAC | 0.197 |
| TCTCATCA | -0.131 |
| AATCACCT | 0.312 |
| GTGAATGA | 0.0662 |
| AGGACGCG | -0.226 |
| CTGGCTCC | 0.0343 |
| GGCCAGAA | -0.00605 |
| CTATCATA | 0.164 |
| GGTGATTA | 0.285 |

| Sequence | PBM E-score |
| --- | --- |
| TAGCACAA | -0.0198 |
| GATGATCA | 0.285 |
| ATGGAGTC | 0.433 |
| AGACTCGC | 0.136 |
| AATGACGC | 0.00169 |
| CTCGACTC | 0.19 |
| GACTTGTA | 0.0565 |
| CCTGACGA | 0.0859 |
| CCCTATCC | -0.0379 |
| AATCAAAT | -0.0562 |
| ATTGAGTC | 0.387 |
| CTGATGGC | 0.0804 |
| ACACGGAG | -0.0139 |
| AGTACTCA | 0.171 |
| CAAGGGCG | -0.203 |
| CCGACTTA | -0.0517 |
| ATACATAA | 0.135 |
| GACTCACA | 0.44 |
| CAACCGCG | 0.3 |
| CATCAACG | 0.131 |
| AACTCACA | 0.202 |
| AAGAGTGG | -0.0723 |
